Compound activity deposited in PubChem by National Center for Advancing Translational Sciences (NCATS).
Shown is part of a subset that was picked to be rich in hits.
Shiga inhibitor: inhibitors of Shiga toxin in Vero cells | 290,000 compounds, 9.2% hits | AID 2315 | inhibition, % at 38.7 µM | Vero cells, Shiga toxin protein synthesis inhibition reporter; in the data active = inhibition mostly above about 28%, no sharp cut-off; inactive = mostly below about 43%; also: 0% is about no effect
AmpC inh no detg: blocks E. coli AmpC beta-lactamase in detergent-free assay | AmpC nitrocefin hydrolysis, absorbance 480 nm, 0.0001% Triton | Potency, µM (doses to about 57.1 µM), inactives show at the top dose activity change, negative = inhibition, usual class: inhibitors | 330,000 compounds, 0.52% hits;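 also: potency is read from the fitted curve at half-maximal effect; plate controls were no compound for no effect and no enzyme for full effect; nearly all actives have a fitted effect of over 20% in size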
Target sequence (P00811 whole entry, looked up): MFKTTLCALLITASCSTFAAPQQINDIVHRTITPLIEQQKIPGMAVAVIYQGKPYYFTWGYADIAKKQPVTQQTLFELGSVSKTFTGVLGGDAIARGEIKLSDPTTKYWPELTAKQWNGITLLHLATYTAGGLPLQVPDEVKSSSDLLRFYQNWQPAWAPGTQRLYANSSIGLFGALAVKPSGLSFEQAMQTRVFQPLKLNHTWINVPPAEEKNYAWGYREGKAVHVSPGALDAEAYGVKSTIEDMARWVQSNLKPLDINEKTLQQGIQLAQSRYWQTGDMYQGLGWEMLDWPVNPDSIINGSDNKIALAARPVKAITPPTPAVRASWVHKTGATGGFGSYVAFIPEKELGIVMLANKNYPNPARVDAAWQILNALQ
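AmpC (5.3 nM in the dispensed reagent) in 20 mM phosphate pH 7.0 with 0.01% (detergent screen) or 0.0001% Triton X-100 was preincubated with compounds for 15 min at room temperature. Nitrocefin was then added from an 800 uM solution, and hydrolysis was followed at 480 nm.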
NS1 inh: inhibitors of influenza NS1 protein function. AID 2326. Potency, µM (titrated, usually from 46.1 µM), for the others: at the highest dose activity, positive = more growth. 270,000 compounds, 0.4% hits; calls by dose curve; also: potency is read from the fitted curve at half-maximal effect; actives are rising curves; nearly all actives have a fitted effect of over 50% in size
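In this qHTS, NS1 from influenza A is expressed in budding yeast, where it slows growth. Cells are switched from glucose to 2% galactose medium (pH 6.0, -URA), treated with compound, and growth recovery is read at OD600.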
AmpC detergent: blocks E. coli AmpC beta-lactamase in detergent assay; P00811; AmpC hydrolysis of nitrocefin, absorbance 480 nm, 0.01% Triton; Potency, µM (top dose mostly 114 µM), without a hit: at the top dose activity change, negative = inhibition, most hits filed as inhibitors; 370,000 compounds, 0.041% hits; AID 485294;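 also: potency is read from the fitted curve at half-maximal effect; 0% = no-compound wells and -100% = no-enzyme wells; nearly all actives have a fitted effect of over 25% in size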
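AmpC (5.3 nM in the dispensed reagent) in 20 mM phosphate pH 7.0 with 0.01% (detergent screen) or 0.0001% Triton X-100 was preincubated with compounds for 15 min at room temperature. Nitrocefin was then added from an 800 uM solution, and hydrolysis was followed at 480 nm.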
CHX counter: counter-screen hit for Shiga toxin inhibitors, cycloheximide; cell reporter, cycloheximide protein synthesis inhibition counterscreen; max response, %; 300,000 compounds, 12% hits; AID 2314; in the data active = max response mostly above about 13%, no sharp cut-off; inactive = mostly below about 14%; also: read at 38.3 µM for the half of the compounds with a filed dose; 0% is about no effect
Numbers without * were called inactive; ? = inconclusive; nt = no result shown; [ ] = dose if it differs, or a comment. Unless noted, calls follow the shape of the dose curve; as a rule, active = well fitted curve in the direction sought with a large enough effect; inconclusive = small, poorly fitted or top-dose-only effect, or another doubt; inactive = no such curve, though single readings can be large; an effect the other way counts as inactive or inconclusive.

SMILES	Shiga inhibitor	AmpC inh no detg	NS1 inh	AmpC detergent	CHX counter
O=C(COC(=O)c1ccc2c(c1)OCO2)Nc1ccccc1OC(F)F	nt	-27%	nt	nt	nt
CC(=O)c1ccc(NC(=O)/C(=C\c2cccs2)NC(=O)c2ccco2)cc1	-1	-14%	5%	3%	-2
CCc1ccc(C2c3c(-c4cc(C)ccc4O)n[nH]c3C(=O)N2Cc2cccnc2)cc1 (stereo not drawn)	nt	nt	nt	15%	nt
COc1ccc(-c2cc(OC(=O)c3cccc(Cl)c3)c3c(C)oc(C)c3c(=O)c2)cc1	nt	nt	nt	20%	nt
COc1ccc(/C=N/NC(=O)c2cccc([N+](=O)[O-])c2)cc1O	102*	-28%	-2%	1%	25*
Cc1cc(-c2nnc(CCC(=O)N(C)C(C)c3cccs3)o2)no1 (stereo not drawn)	77*	-8%	2%	-3%	48*
CN(C)/C=C/C(=O)c1cccc(Oc2ncccn2)c1	-6	-10%	1%	0%	2
COC(=O)c1ccc(COC(=O)c2ccc(SC)cc2OC)cc1	45*	14%	-11%	-2%	21*
O=C(CCCCn1c(=O)c2ccccc2n(CC(=O)Nc2ccc(F)cc2F)c1=O)NCCc1ccccc1	nt	nt	nt	24%	nt
COc1ccc(CC(=O)Nc2ccc(-c3cn4ccccc4n3)cc2)cc1OC	-3	-14%	2%	-1%	8
CN1C(=O)/C(=C/c2ccccc2Cl)Sc2ccc(C(=O)N3CCCC3)cc21	3	178%	-23%	3%	22*
COc1ccc2nc(N3CCCC(C(=O)NCCc4ccc(OC)c(OC)c4)C3)sc2c1 (stereo not drawn)	95*	141%	-40%	-7%	17*
COC(=O)CCNC(=O)c1ccc2nc(Cc3ccc(OC)c(OC)c3)oc2c1	29*	7%	-5%	-16%	24*
CCc1ccccc1NC(=O)c1cc(C2CC2)on1	47	-10%	-62%	?	11*
O=C(NN1CCCCC1)c1cnn2c(C(F)F)cc(-c3ccccc3)nc12	-1	2%[2.29 µM]	3%	-6%	-1
c1ccc2c(c1)Nc1cc3ccccc3cc1S2	47*	-24%	1%	5%	26*
COc1ccc(C(=O)N2CCN(CC(=O)N3CCOCC3)CC2)cc1	9	0%	7%	-12%	-1
O=C(NCCS(=O)(=O)NCc1ccccn1)c1ccccc1	nt	-14%	nt	?	nt
C=CCn1c(SCn2nnc3ccccc3c2=O)nnc1-c1ccc(Br)cc1	37	1%	-45%	?	9
COc1ccc(S(=O)(=O)N2CCN(C(=O)/C=C/c3ccco3)CC2)cc1	nt	-9%	nt	-2%	nt
C=CCNC(=S)NNc1nc2c(c(=O)[nH]1)C1(CCCCC1)Cc1ccccc1-2	-4	-43%	22%	4%	-4
COc1ccc(CNC(=O)CCCn2nc(C)c([N+](=O)[O-])c2C)cc1OC	189*	-5%	nt	3%	47*
CCSc1nc(N)nc(-c2cccs2)c1C#N	68*	-32%	9%	1%	31*
Cc1ccc(SCC(=O)NC(C)(C)C)cc1	133*	nt	-1%	-2%	28*
Cc1ccc(-n2ncc3c(N4CCC(C)CC4)ncnc32)cc1C	nt	nt	nt	6%	nt
SMILES	Shiga inhibitor	AmpC inh no detg	NS1 inh	AmpC detergent	CHX counter
CCOc1ccc(N(CC(=O)NC2CCCCC2)C(=O)Cn2nnc(-c3ccc(C)o3)n2)cc1	-2	57%	21%	-1%	10
O=[N+]([O-])c1ccc(-c2cn(-c3ccccc3F)c(=S)[nH]2)cc1	131*	-27%	nt	-3%	42*
Nc1nnc(SCC(=O)OCC(=O)Nc2ccc(Br)cc2)s1	-14	-17%	-3%	-1%	-1
CC(C)C[C@H](N)c1nnc(S(=O)(=O)Cc2ccc(F)cc2)o1	71	2µM*	-63%	1.4µM*	42*
O=C(Nc1nc(-c2ccccc2)cs1)c1cccs1	123*	-51%	-57%	1%	88*
C=CCOc1ccc(/C=N\NC(N)=S)cc1	13	20%	-8%	-1%	-1
O=C(CSc1ccc2c(c1)OCCO2)Nc1ccc2c(c1)OCO2	-12	-30%	-10%	-4%	15*
CCc1ccc2c(CN(C)Cc3ccc(OC(F)F)c(OC)c3)cc(=O)oc2c1	-4	8%	0%	-5%	-1
CCOC(=O)CCNC(=O)CCc1nnc(CCCc2ccccc2)o1	96*	4%	3%	-4%	29*
CCCCN(C)C(=O)CCC(=O)Nc1ccc2nc(N3CCOCC3)cc(C)c2c1	20	64%	-5%	-6%	29*
CN1C(=O)C(CC(=O)Nc2ccc(F)cc2)N(Cc2ccco2)C1=S (stereo not drawn)	6	-2%	0%	-4%	-2
CCc1ccc(NS(=O)(=O)c2ccc3[nH]cc(C(=O)N4CCc5ccccc54)c(=O)c3c2)cc1	25*	-16%	-39%	?	35*
Cc1ccc(NC(=O)COC(=O)c2cc(Cl)cc(Cl)c2)c(Br)c1	-10	-20%	-4%	-5%	-5
Cc1oc(C(C)(C)C)cc1C(=O)Nc1cccc(C(=O)O)c1	80*	-29%	12%	-1%	37*
O=c1[nH]c(SCC2CCCCO2)nc2ccccc12 (stereo not drawn)	81*	-20%	?	0%	24*
CNc1nc(-c2ccc3c(c2)CCN3C(=O)CC(C)(C)C)c(C)s1	-2	120%	3%	0%	7
CCOCCCNC(=O)c1cc2c(s1)-c1ccccc1SC2	63*	1%	-28%	?	16
O=S(=O)(Nc1ccc(-c2cnco2)cc1)c1ccccc1	-7	-28%	4%	0%	1
CCN(CC)C(=O)c1ccc(C(=O)c2ccccc2)cc1	37	-2%	-34%	-5%	32*
COc1cc(/C=N/NC(=O)c2cccc([N+](=O)[O-])c2)ccc1O	21	-41%	2%	0%	20
Cc1cccc(N(C)C(=O)CN(C)S(=O)(=O)c2ccc3[nH]c4c(c3c2)CCCC4)c1	nt	nt	nt	7%	nt
O=C(NCC(=O)N1CCCCCC1)c1ccc(Br)cc1	47*	-16%	11%	-1%	34*
CCn1cc(C(=O)NCc2ccccc2)c(=O)c2cc(S(=O)(=O)N3CCCCCC3)ccc21	nt	nt	nt	1%	nt
COc1ccc(C(=O)c2ccc(Cl)cc2)cc1	75	-17%	-1%	-8%	26
Cc1noc(NC(=O)Nc2ccccc2F)c1C#N	nt	nt	-11%	nt	nt
CCCCN(C(=O)C1=NN(c2ccccc2)C(=O)CC1)c1c(N)n(CC(C)C)c(=O)[nH]c1=O	nt	-28%	nt	-18%	nt
O=C1C2Sc3[nH]c(=O)sc3C(c3ccccc3)C2C(=O)N1c1ccccc1 (stereo not drawn)	10	18µM*	?	-9%	6
Cc1nn2cc(-c3ncc(C(F)(F)F)cc3Cl)cnc2c1Br	57*	-22%	nt	9%	20
O=C(c1ccc(Cl)cc1Cl)n1nnc2ccccc21	-3	nt	nt	nt	2
